Hits are enriched below; roughly 1.3% of the tested compounds scored in any of these assays.
RAD54 branch: inhibitors of human RAD54 branch migration. RAD54 Holliday junction branch migration, FAM/BHQ fluorescence. 360,000 compounds, 0.14% hits. Q92698. AID 602329. inhibition, % at 10.4 µM;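 active means mean normalized replicate activity at least 40 and at least half of replicates scoring 40 or more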;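 further: 0% = median of neutral control wells and 100% = median of positive control wells; inhibitors cause a drop in the FAM fluorescence signal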
RAD52 inh: RAD52 (human) annealing inhibition; P43351; recombinant RAD52 DNA annealing, FRET fluorescence; inhibition, % at 18.7 µM; 360,000 compounds, 0.46% hits; AID 651710;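 active means every replicate showing at least 50% inhibition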
Target sequence (P43351 whole entry, looked up): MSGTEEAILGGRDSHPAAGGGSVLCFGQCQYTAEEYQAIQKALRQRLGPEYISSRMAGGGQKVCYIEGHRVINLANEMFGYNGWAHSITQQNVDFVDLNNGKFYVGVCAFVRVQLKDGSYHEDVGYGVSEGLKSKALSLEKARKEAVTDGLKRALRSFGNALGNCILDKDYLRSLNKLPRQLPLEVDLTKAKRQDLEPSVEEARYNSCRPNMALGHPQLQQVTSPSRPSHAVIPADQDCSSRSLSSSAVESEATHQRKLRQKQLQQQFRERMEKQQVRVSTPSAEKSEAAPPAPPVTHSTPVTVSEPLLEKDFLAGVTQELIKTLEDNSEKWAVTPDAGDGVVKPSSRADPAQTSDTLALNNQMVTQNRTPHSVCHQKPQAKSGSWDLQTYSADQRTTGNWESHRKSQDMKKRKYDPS
PREPL inh: inhibits the human prolyl oligopeptidase-like enzyme; AID 2751; Q4J6C6; 320,000 compounds, 0.68% hits; inhibition, % at 5.96 µM; recombinant PREPL, fluorescence polarization activity-based probe;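 further: 0% = enzyme with DMSO and 100% = wells lacking enzyme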
UBC13 polyUb: human UBC13 polyubiquitination inhibition; P61088; UBC13 polyubiquitin chain formation, TR-FRET; inhibition, % at 20 µM; 330,000 compounds, 0.47% hits; AID 485273; in the data active means inhibition above about 45%, passing the limit was not always enough
DNA FID counter: fluorescent intercalator displacement, NS3 helicase counter-screen | DNA fluorescent intercalator displacement, fluorescence | inhibition, % at 7.9 µM | 290,000 compounds, 0.17% hits | AID 1845; in the data active means inhibition above about 37%;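 further: 0% = vehicle and 100% = reference compound; higher means more ethidium bromide displaced from hairpin DNA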
MIN6 prolif: induces beta-cell replication in MIN6 cells | proliferation, % at 10 µM | AID 2380 | MIN6 cells proliferation, ATPlite luminescence, 48 h; cells starved in 0.2% serum; 100% = growth in 10% serum | 330,000 compounds, 0.29% hits;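 active means compounds whose signal lies at least 3.5 SD above the mean of all wells on their plate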;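 further: 0% = DMSO-treated cells in low-serum medium and 100% = 10% serum control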
PREPL inh cf: confirmation of human PREPL enzyme inhibitors; shares compounds with PREPL inh; recombinant PREPL, fluorescence polarization activity probe; AID 2803; 2,000 compounds, 67% hits; inhibition, % at 5.96 µM;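 further: 0% = protein with DMSO and 100% = wells lacking protein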
An asterisk follows results filed as active; · = not tested or not shown. Unless noted, no stated cut-off is given here; in the data, active means inhibition above about 43%; inactive means the rest.

SMILES | RAD54 branch | RAD52 inh | PREPL inh | UBC13 polyUb | DNA FID counter | MIN6 prolif | PREPL inh cf
Cc1ccc(C(=O)c2coc3ccc(O)c(CN4CCN(C)CC4)c23)cc1 | -5 | · | 44* | 4 | 21 | -5 | 43
Cc1cc2nc(/N=C(\N)NC(=O)C(C)C)nc(C)c2cc1C | -13 | 10 | 7 | -3 | -3 | -3 | ·
COc1ccc(-n2c(-c3ccccc3)cc3c2CCCC3=O)cc1 | 1 | -14 | 49* | -2 | -22 | -5 | 41
Cc1ccc(OCC(O)Cn2c(=N)n(Cc3ccccc3)c3ccccc32)cc1 (stereo not given) | 27 | · | -21 | 19 | 21 | -6 | ·
CCN(C1CCS(=O)(=O)C1)S(=O)(=O)c1cc(C)ccc1C (stereo not given) | 4 | -8 | -14 | -5 | · | 8 | ·
O=C([O-])c1ccccc1-[n+]1c(-c2ccccc2)cc(-c2ccccc2)cc1-c1ccccc1 | -10 | 47 | 56* | 11 | · | -6 | 46*
O=C(COC(=O)CNC(=O)c1ccccc1)Nc1ccc(Cl)cn1 | -12 | -14 | 45* | 1 | · | -1 | 2
CC(C)CN(CCNC(=O)CN1N=C(c2ccc(Cl)cc2)CCC1=O)CC(C)C | -1 | -2 | 49* | 1 | 2 | -2 | 42
COc1cccc2cc(C(=O)C3=C(O)C(=O)N(CCN4CCOCC4)C3c3ccc(C(C)(C)C)cc3)oc12 (stereo not given) | -6 | -14 | 53* | -12 | -61 | -7 | 56*
COc1nc(NCCN2CCOCC2)nc(Nc2ccc([N+](=O)[O-])cc2)n1 | · | · | 47* | -2 | 4 | 1 | 41
CCCC(=O)Nc1ccc2c(c1)C(=O)N(C)C[C@H](OC)[C@H](C)CN(C(=O)c1cnccn1)[C@@H](C)CO2 | -5 | -5 | · | · | · | · | ·
COCC#Cc1ccc([C@H]2[C@H]3CN(C(=O)CN(C)C)CCCCN3[C@H]2CO)cc1 | -1 | -19 | · | · | · | · | ·
COc1ccc(N2CCN(c3nc4c(c(=O)n(C)c(=O)n4C)n3Cc3ccccc3)CC2)cc1 | 5 | · | 50* | 3 | -33 | 0 | 57*
O=C(Cc1ccc2c(c1)OCCO2)N1CCN(S(=O)(=O)c2cccc(C(F)(F)F)c2)CC1 | · | · | 81* | -1 | -1 | 0 | 5
COc1ccccc1C#Cc1ccc([C@H]2[C@H]3CN(C(=O)C4CCCC4)CCCCN3[C@H]2CO)cc1 | -7 | 22 | · | · | · | · | ·
CN(C)c1ccc(/C=C/C(=O)c2ccc3c(c2)OCO3)cc1 | -372 | -115 | 52* | -34 | · | -7 | 27
O=C(O)C1Nc2c(O)cc(Cl)c([N+](=O)[O-])c2C2C=CCC12 (stereo not given) | · | 3 | 94* | 38 | 4 | -2 | 22
CO[C@H]1CN(C)C(=O)c2ccc(NC(=O)CC(F)(F)F)cc2OC[C@@H](C)N(CC2CC2)C[C@H]1C | · | 16 | · | · | · | · | ·
CCSc1ncc(/C=N/Nc2ccc(Cl)cc2)n1C | 8 | · | 43* | 14 | -3 | -4 | 36
Cc1c(-c2csc(N)n2)cnn1C | 4 | -17 | 1 | -3 | -1 | -1 | ·
COc1ccc(OC)c(-c2nnc3n2N=C(c2ccc(OC)c(OC4CCCC4)c2)CS3)c1 | 1 | -16 | 1 | 28 | · | -6 | ·
COc1ccc(S(=O)(=O)Nc2ccc3c(c2)C(=O)N([C@@H](C)CO)C[C@@H](C)[C@@H](CN(C)CC2CCCCC2)OCCCC[C@@H](C)O3)cc1 | 8 | · | · | · | · | · | ·
Oc1ccc(C[C@H]2CNCCN2CCC23CC4CC(CC(C4)C2)C3)cc1 | 7 | -7 | 7 | 38 | · | -8 | ·
C[C@H](CO)N1C[C@H](C)[C@H](CN(C)C(=O)Nc2cccc3ccccc23)OCCCC[C@H](C)Oc2ccc(NS(=O)(=O)c3cccs3)cc2C1=O | -8 | -6 | · | · | · | · | ·
COc1ccc(S(=O)(=O)N[C@H]2CC[C@@H](CC(=O)O)O[C@H]2CO)cc1 | -2 | -1 | · | · | · | · | ·
CC(C)NC(=O)Nc1ccc2c(c1)C(=O)N([C@@H](C)CO)C[C@H](C)[C@@H](CN(C)Cc1ccc3c(c1)OCO3)OCCCC[C@H](C)O2 | 4 | · | · | · | · | · | ·
O=C(NCCOc1ccccc1)c1ccc2c(c1)S(=O)(=O)c1cc(Cl)ccc1C2=O | -7 | 4 | 43* | 6 | · | -5 | 30
Cc1c(C)n(C)c2ccc(C(=O)NCCCN3CCN(c4ccccc4F)CC3)cc12 | 6 | -73 | 44* | 6 | 20 | -8 | 42

High-throughput results deposited in PubChem BioAssay by several laboratories.
